This is part of a sample that, as a whole, favours compounds with a hit. Of some 83,000 tested, about 20% had one in any assay.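 Interpretation: 100, growth as untreated; towards 0, rising growth inhibition; 0, no net growth; 0 to -100, cell death. Compounds scoring below 10 were considered active.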 The source made the active and inactive calls.
Columns and labels:
Experiment in all cases: NCI-60 one-dose screen, 48 h (100 = growth as untreated, 0 = no growth, -100 = all killed)
HCT-15 colon = details: 10 µM unless noted
HT29 colon = details: 10 µM unless noted
U251 CNS = details: 10 µM unless noted
PC-3 prostate = details: 10 µM unless noted
SK-MEL-5 melanoma = details: 10 µM unless noted
UACC-62 melanoma = details: 10 µM unless noted
LOX IMVI melanoma = details: 10 µM unless noted
SK-MEL-2 melanoma = details: 10 µM unless noted
EKVX NSCLC = details: 10 µM unless noted
SN12C renal = details: 10 µM unless noted
UO-31 renal = details: 10 µM unless noted
TK-10 renal = details: 10 µM unless noted
ACHN renal = details: 10 µM unless noted
CAKI-1 renal = details: 10 µM unless noted
A498 renal = details: 10 µM unless noted
CCRF-CEM leukemia = details: 10 µM unless noted
MOLT-4 leukemia = details: 10 µM unless noted
SNB-75 CNS = details: 10 µM
SNB-19 CNS = details: 10 µM unless noted
SK-MEL-28 melanoma = details: 10 µM unless noted

Measured: growth

CCO/C=N/C1=C(C#N)C(c2ccc(Cl)cc2)c2c(c3ccc(C)cc3[nH]c2=O)O1 (stereo unspecified)
inactive: HCT-15 colon 91.1% | HT29 colon 80.5% | U251 CNS 90.3% | PC-3 prostate 83.5% | SK-MEL-5 melanoma 87.1% | UACC-62 melanoma 67.6% | LOX IMVI melanoma 86.8% | SK-MEL-2 melanoma 101% | EKVX NSCLC 69.5% | SN12C renal 85.5% | UO-31 renal 49.6% | TK-10 renal 116% | ACHN renal 78.5% | CAKI-1 renal 49.7% | A498 renal 66.1% | CCRF-CEM leukemia 87.3% | MOLT-4 leukemia 95.6%

C=C[C@@H]1C[C@@H]2Cc3cc(Cl)ccc3N1O2
active: CCRF-CEM leukemia -61.3%
inactive: HCT-15 colon 97.7% | SNB-75 CNS 93.3% | SNB-19 CNS 113% | U251 CNS 89.7% | PC-3 prostate 94.9% | SK-MEL-5 melanoma 102% | UACC-62 melanoma 96.5% | LOX IMVI melanoma 92.5% | SK-MEL-28 melanoma 103% | SK-MEL-2 melanoma 107% | EKVX NSCLC 90.2% | SN12C renal 94.9% | UO-31 renal 101% | TK-10 renal 101% | ACHN renal 104% | CAKI-1 renal 88.7% | A498 renal 85.6% | MOLT-4 leukemia 26.4%

COc1ccc(C2C=C(c3ccc(N)cc3)N=C3SC=CN32)cc1OC (stereo unspecified)
inactive: HCT-15 colon 101% | HT29 colon 103% | U251 CNS 98.5% | PC-3 prostate 91.4% | SK-MEL-5 melanoma 103% | UACC-62 melanoma 112% | LOX IMVI melanoma 105% | SK-MEL-28 melanoma 113% | SK-MEL-2 melanoma 108% | SN12C renal 105% | UO-31 renal 82.2% | TK-10 renal 98.1% | ACHN renal 99.9% | CAKI-1 renal 101% | A498 renal 108% | CCRF-CEM leukemia 97.7% | MOLT-4 leukemia 90.6%

C=C(C)[C@@H]1C[C@H](O)Cc2cc(F)ccc2N1
inactive: HCT-15 colon 100% | SNB-75 CNS 87.5% | SNB-19 CNS 104% | U251 CNS 92.7% | PC-3 prostate 91.6% | SK-MEL-5 melanoma 99.3% | UACC-62 melanoma 95.6% | LOX IMVI melanoma 87.1% | SK-MEL-28 melanoma 103% | SK-MEL-2 melanoma 76.8% | EKVX NSCLC 87.3% | SN12C renal 93.8% | UO-31 renal 75.5% | TK-10 renal 92.3% | ACHN renal 94.4% | CAKI-1 renal 91.4% | A498 renal 111%
active: CCRF-CEM leukemia -62.7% | MOLT-4 leukemia -28.3%

COc1ccc(OC)c(/C=C2\Oc3cc(OCCCN4CCCC4)ccc3C2=O)c1
inactive: HCT-15 colon 20% | HT29 colon 10.3% | U251 CNS 74.2% | PC-3 prostate 82.9% | UACC-62 melanoma 95.9% | LOX IMVI melanoma 12% | SK-MEL-28 melanoma 87.4% | SK-MEL-2 melanoma 104% | EKVX NSCLC 80.4% | SN12C renal 76.2% | UO-31 renal 56.7% | TK-10 renal 99.8% | ACHN renal 78.2% | CAKI-1 renal 82% | CCRF-CEM leukemia 50.8% | MOLT-4 leukemia 54.8%

Nc1nc(-c2ccccc2)c(CCCOc2ccc(NC(=O)CBr)cc2)c(=O)[nH]1
inactive: HCT-15 colon 101% | SNB-75 CNS 94.3% | SNB-19 CNS 91.1% | U251 CNS 86.4% | PC-3 prostate 107% | SK-MEL-5 melanoma 92.9% | UACC-62 melanoma 90.3% | LOX IMVI melanoma 20.3% | SK-MEL-28 melanoma 104% | SK-MEL-2 melanoma 101% | EKVX NSCLC 117% | SN12C renal 91.5% | UO-31 renal 71% | TK-10 renal 102% | ACHN renal 96.2% | CAKI-1 renal 106% | A498 renal 103% | CCRF-CEM leukemia 29.1% | MOLT-4 leukemia 96.1%

CCCCC(CC)OC(=O)C(Br)CC (stereo unspecified)
inactive: HCT-15 colon 105% | SNB-75 CNS 90.1% | SNB-19 CNS 110% | U251 CNS 97.2% | PC-3 prostate 102% | SK-MEL-5 melanoma 102% | UACC-62 melanoma 106% | LOX IMVI melanoma 94.1% | SK-MEL-28 melanoma 103% | SK-MEL-2 melanoma 100% | EKVX NSCLC 105% | SN12C renal 115% | UO-31 renal 93.6% | TK-10 renal 103% | ACHN renal 109% | CAKI-1 renal 99% | A498 renal 97.4% | CCRF-CEM leukemia 109% | MOLT-4 leukemia 95.4%

O=C(Nc1cccc(-n2cc(-c3ccncc3)c(-c3ccc(Cl)c(O)c3)n2)c1)c1ccc(N2CCOCC2)c(C(F)(F)F)c1
active: LOX IMVI melanoma 9.98% | SK-MEL-28 melanoma 1.14%
inactive: HCT-15 colon 26.2% | HT29 colon 98% | U251 CNS 11.8% | PC-3 prostate 27.2% | SK-MEL-5 melanoma 50.8% | UACC-62 melanoma 49.2% | SK-MEL-2 melanoma 17.6% | SN12C renal 73.9% | UO-31 renal 36.9% | TK-10 renal 119% | ACHN renal 36.6% | CAKI-1 renal 81.2% | A498 renal 101% | CCRF-CEM leukemia 27.9% | MOLT-4 leukemia 29.1%

CCN(CC)CCCC(C)Nc1c2ccc(Cl)cc2nc2cc(OC)c(OC)cc12 (stereo unspecified)
inactive: U251 CNS 16.2% | PC-3 prostate 16.5% | SK-MEL-5 melanoma 45.3% | SK-MEL-2 melanoma 48% | EKVX NSCLC 53.7% | SN12C renal 34.3% | A498 renal 54.6%
active: HCT-15 colon -22.4% | HT29 colon -23.8% | UACC-62 melanoma -38% | LOX IMVI melanoma -53.3% | SK-MEL-28 melanoma -74.7% | UO-31 renal -41% | TK-10 renal 2.47% | ACHN renal -76.2% | CAKI-1 renal 9.87% | MOLT-4 leukemia -8.8%

FC(F)(F)c1ccccc1-c1cn2c(ccc3ccccc32)n1
inactive: HCT-15 colon 55.4% | HT29 colon 42.2% | U251 CNS 88.5% | PC-3 prostate 79.4% | SK-MEL-5 melanoma 80.7% | UACC-62 melanoma 55.4% | LOX IMVI melanoma 74.5% | SK-MEL-2 melanoma 51.8% | EKVX NSCLC 88.5% | SN12C renal 88.3% | UO-31 renal 61.1% | TK-10 renal 125% | ACHN renal 82.3% | CAKI-1 renal 58.7% | A498 renal 81.6% | CCRF-CEM leukemia 78.6% | MOLT-4 leukemia 107%

C=C1CCC2C3(C)COC(c4c(OC)cccc4OC)OC3CCC2(C)C1C/C=C1/C(=O)OCC1O (stereo unspecified)
inactive: HCT-15 colon 48.3% | SNB-75 CNS 50.8% | SNB-19 CNS 77.3% | U251 CNS 35.4% | PC-3 prostate 20.6% | SK-MEL-5 melanoma 64.7% | UACC-62 melanoma 58.9% | LOX IMVI melanoma 15.7% | SK-MEL-28 melanoma 97.3% | SK-MEL-2 melanoma 50% | EKVX NSCLC 96.5% | SN12C renal 28.2% | UO-31 renal 46.2% | TK-10 renal 50.5% | ACHN renal 66% | CAKI-1 renal 172% | A498 renal 102% | MOLT-4 leukemia 51.4%
active: CCRF-CEM leukemia -33.1%

COc1ccc2c(c1)NC1=C(C(=O)OC1)C2c1cc(OC)c2c(c1)OCO2 (stereo unspecified)
active: SK-MEL-5 melanoma -55.1%
inactive: HCT-15 colon 16.5% | SNB-75 CNS 53.6% | SNB-19 CNS 37.3% | U251 CNS 21.1% | PC-3 prostate 24.3% | UACC-62 melanoma 50.8% | LOX IMVI melanoma 19% | SK-MEL-28 melanoma 66.9% | SK-MEL-2 melanoma 54.6% | EKVX NSCLC 52.2% | SN12C renal 26.4% | UO-31 renal 57.5% | TK-10 renal 58.3% | A498 renal 18.5% | CCRF-CEM leukemia 10.1% | MOLT-4 leukemia 11.6%

Nc1nc(=O)c2ccccc2s1
inactive: HCT-15 colon 101% | SNB-75 CNS 94.1% | SNB-19 CNS 104% | U251 CNS 111% | PC-3 prostate 99.4% | SK-MEL-5 melanoma 116% | UACC-62 melanoma 97.2% | LOX IMVI melanoma 104% | SK-MEL-28 melanoma 121% | SK-MEL-2 melanoma 104% | EKVX NSCLC 111% | SN12C renal 98.9% | UO-31 renal 78.3% | TK-10 renal 114% | ACHN renal 99.4% | CAKI-1 renal 101% | A498 renal 131% | MOLT-4 leukemia 103%

COc1cc(C2CC(c3ccc4c(c3)OCO4)=NN2C=O)cc(OC)c1OC (stereo unspecified)
active: SNB-75 CNS -13.5% | CAKI-1 renal 6.42%
inactive: HCT-15 colon 33.5% | SNB-19 CNS 42.8% | U251 CNS 32% | PC-3 prostate 47.9% | SK-MEL-5 melanoma 17.2% | UACC-62 melanoma 40.9% | LOX IMVI melanoma 34.5% | SK-MEL-28 melanoma 50.6% | SK-MEL-2 melanoma 31.3% | EKVX NSCLC 37.9% | SN12C renal 46.3% | TK-10 renal 53.2% | A498 renal 31.2% | CCRF-CEM leukemia 24.5% | MOLT-4 leukemia 45%

CN(C)CCN1C(=O)c2ccc3c4c(ccc(c24)C1=O)C(=O)N(CCN=C=S)C3=O
active: HCT-15 colon -78.2% | SNB-75 CNS -75.3% | SNB-19 CNS -92.3% | U251 CNS -95.7% | PC-3 prostate -80.3% | SK-MEL-5 melanoma -98.8% | UACC-62 melanoma -92.5% | LOX IMVI melanoma -82.3% | SK-MEL-28 melanoma -87.7% | SK-MEL-2 melanoma -75% | EKVX NSCLC -95.2% | SN12C renal -89.5% | UO-31 renal -95.4% | TK-10 renal -95.3% | CAKI-1 renal -80% | A498 renal -97.8% | CCRF-CEM leukemia -50.6% | MOLT-4 leukemia -52.2%

COc1cc(C2CC(c3ccc4c(c3)OCO4)=NN2C(C)=O)cc(OC)c1OC (stereo unspecified)
active: SNB-75 CNS -12.1% | CAKI-1 renal 2.4%
inactive: HCT-15 colon 40.4% | SNB-19 CNS 47.6% | U251 CNS 28.2% | PC-3 prostate 43.8% | SK-MEL-5 melanoma 11.7% | UACC-62 melanoma 46.2% | LOX IMVI melanoma 35.7% | SK-MEL-28 melanoma 52.7% | SK-MEL-2 melanoma 28.5% | EKVX NSCLC 38.7% | SN12C renal 46.3% | TK-10 renal 38.2% | A498 renal 28.8% | CCRF-CEM leukemia 16% | MOLT-4 leukemia 36%

CNc1ccc(Br)c2c1C(=O)c1ccccc1C2=O
inactive: HCT-15 colon 98.2% | SNB-75 CNS 96.7% | SNB-19 CNS 110% | U251 CNS 103% | PC-3 prostate 94.5% | SK-MEL-5 melanoma 110% | UACC-62 melanoma 95.8% | LOX IMVI melanoma 102% | SK-MEL-28 melanoma 115% | SK-MEL-2 melanoma 129% | EKVX NSCLC 115% | SN12C renal 102% | UO-31 renal 86.1% | ACHN renal 104% | CAKI-1 renal 100% | A498 renal 93.3% | CCRF-CEM leukemia 86.1% | MOLT-4 leukemia 94.7%

Reference: PubChem BioAssay (NCI)
